Results taken from paper PMC4336329 (PLoS ONE, 2015).
The whole screen tested about 310,000 compounds, of which about 14,000 (4.5%) showed an effect of 50% or more. The effect is printed as a negative number. This is one part of a sample in which strong results are shown more often than they occur.

Molecular target: human ether-à-go-go-related gene (hERG) potassium channel (human, UniProt Q12809)
Experiment: primary screen, population patch clamp on CHO cells stably expressing hERG; higher = less effect of the substance
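Note: peak tail current of the secondary pulse compared with the same well before compound.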

human ether-à-go-go-related gene (hERG) potassium channel, sequence (Q12809 whole entry, looked up): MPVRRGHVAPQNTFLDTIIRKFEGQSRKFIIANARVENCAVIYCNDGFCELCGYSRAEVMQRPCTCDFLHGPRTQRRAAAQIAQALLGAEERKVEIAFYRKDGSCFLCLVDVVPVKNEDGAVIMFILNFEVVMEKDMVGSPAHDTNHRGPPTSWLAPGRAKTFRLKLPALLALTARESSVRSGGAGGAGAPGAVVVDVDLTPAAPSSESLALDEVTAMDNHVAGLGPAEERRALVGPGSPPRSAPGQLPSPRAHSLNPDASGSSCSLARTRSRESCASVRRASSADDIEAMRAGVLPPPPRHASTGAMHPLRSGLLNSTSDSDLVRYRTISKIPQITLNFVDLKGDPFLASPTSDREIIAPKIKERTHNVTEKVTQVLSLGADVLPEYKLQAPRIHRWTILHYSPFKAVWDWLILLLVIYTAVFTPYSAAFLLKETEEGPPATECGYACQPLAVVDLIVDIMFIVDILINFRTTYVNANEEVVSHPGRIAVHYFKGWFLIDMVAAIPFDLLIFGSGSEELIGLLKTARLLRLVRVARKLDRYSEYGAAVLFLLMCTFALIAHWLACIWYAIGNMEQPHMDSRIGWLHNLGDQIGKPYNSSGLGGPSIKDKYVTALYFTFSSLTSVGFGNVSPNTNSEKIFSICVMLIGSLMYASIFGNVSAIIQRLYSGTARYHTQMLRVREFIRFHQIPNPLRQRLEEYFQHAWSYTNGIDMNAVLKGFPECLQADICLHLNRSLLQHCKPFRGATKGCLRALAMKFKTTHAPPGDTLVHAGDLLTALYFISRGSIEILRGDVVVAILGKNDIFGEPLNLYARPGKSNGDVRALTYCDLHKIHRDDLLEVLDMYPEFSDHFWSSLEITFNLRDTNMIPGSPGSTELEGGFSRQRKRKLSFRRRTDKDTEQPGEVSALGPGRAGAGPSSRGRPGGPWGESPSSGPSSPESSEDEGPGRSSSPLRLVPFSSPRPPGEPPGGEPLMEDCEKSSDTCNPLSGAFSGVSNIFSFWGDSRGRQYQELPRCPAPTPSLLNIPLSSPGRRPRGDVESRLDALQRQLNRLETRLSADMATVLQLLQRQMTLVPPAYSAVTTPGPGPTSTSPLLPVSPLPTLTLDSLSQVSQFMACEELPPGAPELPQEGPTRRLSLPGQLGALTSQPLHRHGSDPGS

Row | Structure (SMILES) | hERG current change (%, negative = inhibition) at 10uM [%]
1 | COc1ccc(N2CCN(C(=O)Cc3ccc(C)cc3)CC2)cc1 | -6.07
2 | CCc1ccc(CN(C)CC(=O)Nc2sccc2C#N)cc1 | -16.4
3 | COC(=O)N/N=C(\C)c1ccccc1OC(F)F | 1.52
4 | CCOc1ccc(N2C(=O)CC(N)C2=O)cc1 (stereo not drawn) | 1.65
5 | CCC(C)n1c(SCC(=O)/C(C#N)=C(\C)N)nc2ccccc2c1=O (stereo not drawn) | -15.3
6 | CCn1ccnc1CN(C)Cc1cn(-c2ccc(C)cc2)nc1-c1ccc(F)cc1 | -39.9
7 | CC(=O)CC(C)(C)Nc1nc2cc([N+](=O)[O-])ccc2o1 | 0.0382
8 | O=C(NCC1CCCN(Cc2cccc(C(F)(F)F)c2)C1)c1ccc(F)cc1 (stereo not drawn) | -58.2
9 | COc1ccccc1NC(=O)c1cccc(S(=O)(=O)N2CCN(Cc3ccccc3)CC2)c1 | -19.6
10 | COc1ccc(N2CCN(C(=O)CN(c3cccc(OC)c3)S(=O)(=O)c3ccccc3)CC2)cc1 | -19.4
11 | CSc1ccc(CN(C)CC(=O)NCc2ccc(F)cc2)cc1 | -70.1
12 | Cl.N=c1n(Cc2ccc(Cl)cc2)c2ccccc2n1CC(O)COc1ccccc1 (stereo not drawn) | -68.2
13 | COc1ccc(NC(=S)NCCC(c2ccccc2)c2ccccc2)c(OC)c1 | 2.53
14 | COc1ccc(C)cc1NC(=O)CCCN1C(=O)C(c2ccccc2)Oc2cccnc21 (stereo not drawn) | 2.21
15 | CCN1CCN(c2nc(-c3ccncc3)nc3ccccc23)CC1 | -77.8
16 | COc1ccc(CNCCC(c2ccccc2)c2ccc3c(c2)OCO3)cc1.Cl (stereo not drawn) | -75
17 | Cc1ccc(C2Oc3ccccc3C3=C2C(c2cccs2)n2ncnc2N3)cc1 (stereo not drawn) | -7.55
18 | O=C(NC1CCCCC1)c1ccc(S(=O)(=O)c2ccccc2Cl)c([N+](=O)[O-])c1 | 1.94
19 | C=CCn1c(SCCC(=O)O)nnc1-c1cccs1 | 6.75
20 | CCN1CCC2(CCN(C(=O)c3cc(COc4cc(C)ccc4C)on3)C2)C1 (stereo not drawn) | -54.8
21 | CN1CCC(=C(c2ccccc2)c2ccc(Br)cc2)CC1.Cl | -68.3
22 | CCOc1ccc(C(=O)NCC(=O)N2CC=C(c3ccccc3)CC2)cc1OCC | -62.9
23 | COc1ccc(CNC(=O)c2cc(=O)c3cc(C)cc(C)c3o2)cc1 | 2.04

Row | Structure (SMILES) | hERG current change (%, negative = inhibition) at 10uM [%]
24 | Cn1nc(C(=O)NNC(=O)CCc2ccccc2Cl)c2ccccc2c1=O | -53.9
25 | COc1ccc(S(=O)(=O)N2CCC(C(=O)NCCC(=O)NCc3ccncc3)CC2)cc1 | 11
26 | CN(N)N=Nc1nc2c([nH]1)c(=O)n(C)c(=O)n2C | 0.0258
27 | CCN(c1cccc(C)c1)S(=O)(=O)c1nnc(NC(=O)c2ccco2)s1 | 3.8
28 | COC(=O)Cc1ccc(NC(=S)NCc2ccccc2)cc1 | 0.941
29 | CN(C)S(=O)(=O)Nc1cccc(Br)c1 | -14.2
30 | O=C(NCCCn1ccnc1)C(=O)NCC(c1ccco1)N1CCN(c2ccccc2)CC1 (stereo not drawn) | 1.01
31 | COc1ccc(N2CCN(CC(=O)Nc3ccc(C)c(C)c3)CC2)cc1 | -17.3
32 | COc1ccc(C(=O)N/C(=C/c2cccnc2)C(=O)N2CCN(C)CC2)cc1OC | 11.4
33 | CN1CCC(OC(=O)COc2ccccc2)CC1.Cl | 15.1
34 | CCOC(=O)C1(Cc2ccccc2)CCCN(Cc2cccc(C(C)=O)c2)C1 (stereo not drawn) | -2.24
35 | COC(=O)C(c1cc(OC)c(O)c(OC)c1)(N1CCNC(C)C1)C(F)(F)F (stereo not drawn) | -9.77
36 | Cc1ccccc1-c1nc(CN2CCC(C(=O)NCc3ccco3)CC2)c(C)o1 | -73.6
37 | CCOC(=O)N1CCN(c2ccc(O)cc2)CC1 | 15.6
38 | CCn1c(SCC(=O)Nc2cc(OC)c(OC)c(OC)c2)nnc1-c1cccs1 | -7.07
39 | COc1cc(O)c(C(CCN2CCCC(C)C2)c2ccc3c(c2)OCO3)c(OC)c1 (stereo not drawn) | -77.5
40 | Cc1nonc1OCCNCCNc1ccccc1[N+](=O)[O-] | -23.4
41 | Cc1ccc(Nc2cc(-n3nc(C)cc3C)ncn2)c(C)c1 | -3.97
42 | CCOC(=O)/C(C#N)=C/c1cccc(C)c1 | 12.6
43 | CC(C)c1cccc(C(C)C)c1NC(=O)COC(=O)[C@H](C)NC(N)=O | 16.8
44 | Cc1ccc(Nc2nc(-c3ccc(F)cc3)cs2)nc1 | 17.1
45 | c1ccc2c(c1)Nc1cc3ccccc3cc1S2 | 8.83
46 | CCCS(=O)(=O)N1CCCC(C(=O)NCCCN(C)c2ccccc2)C1 (stereo not drawn) | 5.82

Row | Structure (SMILES) | hERG current change (%, negative = inhibition) at 10uM [%]
47 | Cc1csc(=O)n1CCC(=O)OCC(=O)c1c(N)n(CC(C)C)c(=O)n(C)c1=O | -26.2
48 | COc1ccc(CCC(=O)NNC(=O)Nc2ccccc2Cl)cc1 | 4.25
49 | CNC(=O)CSCCn1c(SCC(=O)NC)nc2ccccc2c1=O | 13.1
50 | CCN(CC(=O)NCCc1ccc(F)cc1)Cc1nc2ccccc2c(=O)[nH]1 | -50.7
51 | O=C(c1ccc(CS(=O)Cc2ccccc2Cl)o1)N1CCN(c2ccccn2)CC1 (stereo not drawn) | -5.66
52 | O=C(/C=C/c1ccc(Cl)cc1)N(Cc1ccccc1)C1CCS(=O)(=O)C1 (stereo not drawn) | -75
53 | O=C(O)c1cc2c(ccc3ccccc32)o1 | 4.33
54 | COc1cc(/C=N\NC(=O)c2ccc(Cn3cc(Br)c([N+](=O)[O-])n3)o2)cc(OC)c1O | -11.9
55 | Cc1ccc2sc(N(CCCN(C)C)C(=O)CCS(=O)(=O)c3ccccc3)nc2c1C | -6.04
56 | CCCCNC(=O)c1cc2c(=O)n3cccc(C)c3nc2n(CCN2CCOCC2)c1=N | -86
57 | O=C(CN1CCC2(CC1)OCCO2)c1ccc2cc[nH]c2c1 | -15.2
58 | CCCNC(=O)c1ccc2c(=O)n3c(-c4ccc(C)cc4)csc3nc2c1 | 5.26
59 | CC(C)(C)OC(=O)N1CCC(c2c(C(=O)N3CCN(C(=O)c4ccco4)CC3)cnn2-c2ccc(F)cc2F)CC1 | -19.6
60 | O=C(c1ccccc1)N(Cc1ccc2c(c1)OCO2)Cc1nc2ccccc2c(=O)[nH]1 | -15.4
61 | O=C(NC1CCCC1)C(c1cccnc1)N(CCc1ccccc1)C(=O)c1ccco1 (stereo not drawn) | -69
62 | O=C(NC1Cc2ccccc2C1)c1cc(COc2ccc(F)cc2Cl)on1 | 13.3
63 | Cc1ccccc1NC(=S)N(Cc1cccnc1)Cc1ccccc1Cl | -11.6
64 | COc1ccc(OC)c(-c2cc(C(=O)NCCN3CCOCC3)no2)c1 | -5
65 | COc1cccc(NC(=O)[C@H](NC(=O)[C@@H]2Cc3ccccc3CN2)c2ccccc2)c1 | -76.4
66 | S=C1NC[C@H](CC2CCCCC2)N1CC1CCCCC1 | -8.59
67 | COc1ccc(Nc2nc3ccccc3n3nnnc23)cc1 | -7.93
68 | CCc1ccc(CNc2ccc3c(c2)ncn3C(C)(C)C)cc1 | -36.1
69 | COc1ccc2c(c1)cc(C(=O)O)n2C | -6.02

Row | Structure (SMILES) | hERG current change (%, negative = inhibition) at 10uM [%]
70 | CCN1CCCC1CNC(=O)C1CCN(Cc2nc(-c3cccc(Br)c3)oc2C)CC1 (stereo not drawn) | -9.4
71 | Cc1ccc(C(=O)NC(=S)N2CCN(c3ccc([N+](=O)[O-])cc3)CC2)cc1 | -15.6
72 | O=C(CN1CCOCC1)Nc1ncc(Cc2cccc3ccccc23)s1 | -23.3
73 | O=C(CCNS(=O)(=O)c1ccccc1C(F)(F)F)NCC(c1ccco1)N1CCCCC1 (stereo not drawn) | 0.519
74 | O=C(CSc1cccc[n+]1[O-])Nc1cc(S(=O)(=O)N2CCOCC2)ccc1N1CCOCC1 | 16
75 | Cc1ccc(OCC(=O)Nc2ccc(C)c(S(=O)(=O)N3CCCCC3)c2)c([N+](=O)[O-])n1 | -45.4
76 | COc1ccc(N2CCN(c3ncnc4scc(-c5ccc(F)cc5)c34)CC2)cc1 | -0.492
77 | OCCN1CCN(c2nc(-c3ccccc3O)nc3ccccc23)CC1 | -25.1
78 | Cc1[nH]c2ccccc2c1/C=N/NC(=O)CNC(=O)c1ccccc1 | -9.38
79 | Cc1cc(N/N=C/c2c(O)ccc3ccccc23)nc(-c2ccccc2O)n1 | -3.98
80 | CC(C)C(NC(=O)CSCc1ccc([N+](=O)[O-])cc1)C(C)C | -40.2
81 | Cc1ccc(OCC(=O)Nc2ccc(S(=O)(=O)N3CCCC3)cc2)cc1 | 15.5
82 | O=C(NCc1ccco1)/C(=C/C=C\c1ccccc1)NC(=O)c1ccc(Br)o1 | -59.6
83 | CC(C)[C@@H](CSc1ccccc1)N1CCN(Cc2ccccc2)CCC1=O | -63.4
84 | O=S(=O)(NCc1ccccn1)c1ccc2c(c1)OCCO2 | 10.5
85 | O=Cc1cn(CCOc2ccccc2)c2ccccc12 | 4.98
86 | O=C(Nc1cccc(C(=O)N2CCCC2)c1)c1ccccc1 | 2.2
87 | CCCCCCn1c(CN2CCN(C)CC2)nc2c1c(=O)n(C)c(=O)n2C | -80.9
88 | CN(C)Cc1ccccc1Sc1ccc(O)cc1O.O.O=C(O)/C=C\C(=O)O | -3.84
89 | COc1ccc(CCN(C)c2ccc(C(N)=O)cc2[N+](=O)[O-])cc1OC | -6.3
90 | CN(C)Cc1c(C(=O)N/N=C/C=C/c2ccccc2)nnn1-c1nonc1N | -24.9
